Experimental data reported in PubChem BioAssay AID743286 (National Center for Advancing Translational Sciences (NCATS), 2014).
Hit rate of the full screen: of about 1,100 compounds, about 340 (31%) were called active. About 40% were inconclusive and are not listed. Calls follow the shape of the dose curve; as a rule, active = well fitted inhibition curve with a large enough effect; inconclusive = small, poorly fitted or top-dose-only effect; inactive = flat fitted curve, though single readings scatter. These entries were drawn from the full list. A call without a number means that no potency is given here.

target: Phosphatidylinositol 5-phosphate 4-kinase type-2 alpha (Homo sapiens) (UniProt P48426); test: qHTS for Inhibitors of PI5P4K: Confirmation in Primary Assay; settings: PI5P4Kalpha enzyme, ADP-Glo luminescence, 60 min; series mostly up to 76.9 µM; also: nearly all actives have a fitted effect of over 65% in size
How it was run: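 ADP-Glo luminescence end-point quantified ADP produced by PI5P4Kα after 60 min at room temperature with 5 microM ATP. Buffer: HEPES pH 7.4, EGTA, 0.1% CHAPS, 5% DMSO final; compounds added before ATP.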
Potency is read from the fitted curve at half-maximal effect.

Phosphatidylinositol 5-phosphate 4-kinase type-2 alpha (Homo sapiens), sequence (P48426 whole entry, looked up): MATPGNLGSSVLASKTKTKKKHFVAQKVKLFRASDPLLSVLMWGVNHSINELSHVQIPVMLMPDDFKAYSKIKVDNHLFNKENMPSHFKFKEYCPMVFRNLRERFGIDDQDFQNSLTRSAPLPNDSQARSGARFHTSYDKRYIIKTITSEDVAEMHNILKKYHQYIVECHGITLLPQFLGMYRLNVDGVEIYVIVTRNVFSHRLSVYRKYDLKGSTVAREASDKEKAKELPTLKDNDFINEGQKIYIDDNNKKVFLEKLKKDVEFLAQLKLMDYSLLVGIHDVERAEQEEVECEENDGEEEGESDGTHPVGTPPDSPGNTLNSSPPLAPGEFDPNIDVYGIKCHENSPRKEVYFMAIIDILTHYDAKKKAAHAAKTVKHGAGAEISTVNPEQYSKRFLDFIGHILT

Structure (SMILES)	Potency
Cc1cc(C)c2nc(-c3ccccn3)cc(C(=O)Nc3ccc(S(=O)(=O)Nc4onc(C)c4C)cc3)c2c1	8.91 µM (active)
Cc1ccc(NC(=O)Nc2cccs2)cc1	inactive
O=C(Nc1cccc(Cl)c1)N1CCCC1	inactive
CC(C)(C)NC(=O)Nc1ccc(Cn2cc(C(F)(F)F)ccc2=O)cc1	inactive
COc1ccc(CCNC(=O)CNCC(c2ccccc2)N(C)C)cc1OC (configuration not stated)	inactive
O=C(CSc1nc2c(cnn2-c2cccc(Cl)c2)c(=O)[nH]1)NCC1CCCO1 (configuration not stated)	inactive
O=S(=O)(c1ccccc1)c1nc(-c2ccco2)oc1N1CCCCCC1	inactive
O=C(Nc1nnc(-c2ccncc2)o1)c1ccccc1	inactive
Oc1c(C(c2ccccc2)N2CCOCC2)ccc2ccccc12 (configuration not stated)	3.98 µM (active)
CC(C)c1ccc(CNc2nc(NCC3CC3)nc3ccsc23)cc1	inactive
CCCCC1=CC2=CC(=O)C(C)(OC(=O)C3CCCC3)C(=O)C2=CO1 (configuration not stated)	15.8 µM (active)
COCc1ccc2oc(C(=O)O)cc2c1	inactive
O=C(Nc1nnc(SCc2ccc(Cl)cc2)s1)c1ccco1	inactive
CC(CNC(=O)c1ccc(Br)o1)NC(=O)c1ccc(Br)o1 (configuration not stated)	inactive
O=C(NC1CCC(O)CC1)c1cc(-c2ccco2)nc2ccccc12 (configuration not stated)	12.6 µM (active)
CCOC(=O)[C@]12CCCC=C1N(Cc1ccccc1)C(=O)[C@H](CC(=O)NCCCOC)C2	inactive
CCc1cc(=O)oc2cc(C)c(CN3CCCCC3)c(O)c12	inactive
N#Cc1cc(-c2ccccc2)nn1-c1ccccc1	10 µM (active)
c1ccc2c(CCNc3ncnc4nc[nH]c34)c[nH]c2c1	17.8 µM (active)
COc1ccc(S(=O)(=O)/N=C2\C=C(NS(=O)(=O)c3ccccc3)C(=O)c3ccccc32)cc1	31.6 µM (active)
COc1ccc(S(=O)(=O)N2CCCC(C(=O)Nc3cccnc3)C2)cc1Cl (configuration not stated)	inactive

Structure (SMILES)	Potency
CCOc1ccc(OCc2ccc(C(=O)N3CCOCC3)cc2)cc1	inactive
CN(CC(=O)Nc1c(Cl)cccc1Cl)C(=O)c1cccc(-n2cccc2)c1	14.1 µM (active)
COc1ccc2[nH]c(=O)c(CN(Cc3nnnn3Cc3ccco3)C3CCCCC3)cc2c1	inactive
Cc1ccc2c(CC(=O)OCC(=O)N(CC(C)C)c3c(N)n(Cc4ccccc4)c(=O)[nH]c3=O)coc2c1	inactive
COc1cc(Br)cc(CNc2ccc(F)c([N+](=O)[O-])c2)c1O	inactive
OC(c1ccc(Cl)c(F)c1)c1ncc(-c2ccc(Oc3ccccc3)cc2)[nH]1 (configuration not stated)	inactive
O=C(OCC(=O)N1CCCCCC1)c1ccc(Cl)c(S(=O)(=O)N2CCCC2)c1	inactive
CN(C(=O)c1ccc(Br)o1)C1CCS(=O)(=O)C1 (configuration not stated)	inactive
O=C(Cn1cnc2c(OCc3ccccc3)ncnc21)NCc1nc2ccccc2[nH]1	inactive
Cc1ccc2c(c1)N(CC(=O)N1CCCCCC1)C(=O)C(C)O2 (configuration not stated)	inactive
O=C(CSc1ncnc2sc3c(c12)CCC3)N1CCOCC1	inactive
CC1Cc2ccccc2N1C(=O)COC(=O)CCc1nc2ccccc2c(=O)[nH]1 (configuration not stated)	inactive
COc1ccc(S(=O)(=O)N2CCN(C(=O)c3cc4c(s3)CCC4)CC2)cc1	7.08 µM (active)
Cc1ccc(C(c2nnnn2CS(=O)(=O)c2ccc(C)cc2)N2CCC(C)CC2)cc1 (configuration not stated)	inactive
CN(c1cccc(NC(=O)c2ccc(N(C)S(=O)(=O)c3ccccc3)cc2)c1)S(C)(=O)=O	inactive
Cc1cnc(NC(=O)CSc2c(Cl)cccc2Cl)s1	inactive
CCN1CCN(Cc2ccc(NC(=O)c3cc(NC(=O)c4cc5cccc(OC)c5o4)cc(OC)c3)cc2C(F)(F)F)CC1	25.1 µM (active)
CCc1ccc(N2CSC3=C(C#N)C(c4cccs4)CC(=O)N3C2)cc1 (configuration not stated)	12.6 µM (active)
COc1ccc(Br)cc1C(=O)Nc1cccc(NC(=O)c2ccco2)c1	inactive
FC(F)(F)C1=Nc2cccc3cccc(c23)N1	3.98 µM (active)
COc1ccc(CNC(=O)CCCn2nc(C)c([N+](=O)[O-])c2C)cc1OC	inactive

Structure (SMILES)	Potency
N#Cc1c(SCC(=O)Nc2nccs2)sc2c(O)cc(=O)[nH]c12	15.8 µM (active)
O=C(Cn1cc(COc2ccc(Br)cc2[N+](=O)[O-])nn1)c1ccc(O)cc1	inactive
N#Cc1c(NC(=O)CSc2ncnc3sccc23)oc(-c2ccco2)c1-c1ccco1	17.8 µM (active)
CC(C)NC(=O)c1onc(CSc2ccccc2F)c1C(=O)O	inactive
COc1ccc(NC(=O)CN(C)C(=O)c2cc(-c3ccco3)nc3ccccc23)cc1	5.01 µM (active)
Cc1noc(C)c1CCC(=O)N1CCCC(CCC(=O)NCc2ccc(F)c(F)c2)C1 (configuration not stated)	inactive
COc1cc(OC)cc(-c2nnc(NC(=O)CCS(=O)(=O)c3ccc(C)cc3)o2)c1	inactive
Cc1oc(-c2ccc(Cl)cc2)cc1C(=O)N1CCC1(C)C(=O)O (configuration not stated)	inactive
O=C(Nc1cccc(S(=O)(=O)NC2=NCCC2)c1)c1cc(-c2ccco2)nc2ccccc12	2.51 µM (active)
CC(=O)c1cccc(NC(=O)c2cc(-c3ccco3)nc3ccccc23)c1	inactive
Cc1csc(NC(=O)CSc2sc3c(O)cc(=O)[nH]c3c2C#N)n1	14.1 µM (active)
CCc1nnc(NC(=O)c2cc(-c3ccc(C)o3)nc3ccccc23)s1	inactive
COc1ccc(NC(=O)CSc2sc3c(O)cc(=O)[nH]c3c2C#N)c(OC)c1	14.1 µM (active)
CNC(=O)COC(=O)c1cc(-c2ccco2)nc2ccccc12	12.6 µM (active)
COCCn1c(SCC(=O)Nc2cccc(S(N)(=O)=O)c2)nc2cc(Cl)ccc2c1=O	inactive
CCCCNC(=O)c1ccc2nc(-c3ccco3)c(-c3ccco3)nc2c1	12.6 µM (active)
COc1cccc(NC(=O)CN(C)C(=O)c2cc(-c3ccco3)nc3ccccc23)c1	15.8 µM (active)
CC1=NN(c2nc(-c3ccc(Cl)cc3)cs2)C(=O)C1	15.8 µM (active)
COc1ccccc1CNc1nc(Nc2cccc(-c3cnco3)c2)c2sccc2n1	inactive
CC(=O)NC(c1ccc(C)cc1)c1cc([N+](=O)[O-])c2cccnc2c1O (configuration not stated)	inactive
